The whole screen tested about 1,300 compounds, of which about 150 (12%) were called active. Inconclusive results (about 30%) are left out. For the sample, actives were picked, then their nearest neighbours and some compounds at random. A number with no mark means an inactive call. The call rests on the fitted dose curve; in most records, active means well fitted cell-killing curve with a large enough effect; inconclusive means small, poorly fitted or top-dose-only effect, or effect the other way; inactive means flat fitted curve, though single readings scatter.
Experiment: qHTS of small molecules that selectively kill Giardia lamblia: Hit Validation in HepG2 cytotox;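 further: compound exposure lasted overnight at 37 deg C; nearly all actives have a fitted effect of over 55% in size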;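 on activity change, negative = cytotoxicity: viability measured as cellular ATP by ATPLite luminescence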
Conditions: cell viability; Potency: HepG2 cytotoxicity; series mostly up to 38.3 µM; activity change, negative = cytotoxicity: at the top concentration
Excerpt: Giardia lamblia is a human pathogen afflicting impoverished nations, and the most common cause of outbreaks of diarrhea in the United States. Giardia has been classified by the CDC as a category B bioterrorism organism. The favored anti giardiasis drugs in the US are metronidazole or tinidazole, compounds that have undesirable side effects. Moreover, increasing resistance to drug regimes and recurrence are a concern. It is thus clear that alternative drug treatments are needed.
In a collaboration between the University of Maryland, College Park and the NIH Chemical Genomics Center, a bioluminescence Giardia viability assay based on the trophozoites' ATP content was developed. This assay is suitable for high throughput screening, and miniaturized the assay for compound screening in 1536-well plates. The goal of the project is to screen the Molecular Libraries Small Molecule Repository (MLSMR) for compounds that selectively kill Giardia trophozoites. This counterscreen looks at the toxicity of the compounds against the human HepG2 cell line.
NIH Chemical Genomics Center [NCGC]
NIH Molecular Libraries Probe Centers Network [MLPCN]
Assay Submitter (PI): Osnat Herzberg, University of Maryland, College Park, MD.
4 uL of HepG2 cells ae dispensed into white 1536-well plates. They are incubated overnight at 37 deg C and then 23 nL of compounds are transferred to the wells with a pintool. Plates are incubated overnight at 37 deg C. 2 uL of ATPLite is added and the plates are incubated for 15 min at room temperature before they are read on the ViewLux for luminiescence.
On the % scale 0 is the no-effect control and ±100 the full control effect; potency means the concentration at half of the fitted maximal effect.

| SMILES | activity change, negative = cytotoxicity [%] | Potency |
| --- | --- | --- |
| COc1ccc(-n2nc([N+](=O)[O-])c(=NC3CCN(Cc4ccccc4)CC3)n2O)cc1 | 19.3 | – |
| Cc1c(NC(=O)c2cc(-c3ccc(Cl)c(Cl)c3)on2)c(=O)n(-c2ccccc2)n1C | 4.57 | – |
| Cc1ccc([C@H]2C(C(=O)O)=CC[C@@H](c3cccc(Cl)c3)N2S(=O)(=O)c2ccc(C)cc2)cc1 | 20.3 | – |
| CC(=O)c1c(C)n([O-])c2ccccc2[n+]1=O | 10.7 | – |
| N#Cc1c(N2CCN(c3ccc([N+](=O)[O-])cc3)CC2)[n+](=O)c2ccc(Cl)cc2n1[O-] | 8.84 | – |
| Cc1ccc([C@@H]2CC=C(C(=O)O)[C@H](c3ccccc3)N2S(=O)(=O)c2ccc(C)cc2)cc1 | 3.15 | – |
| O=C(NCCO)c1ccc2c3n(nc2c1)-c1ccccc1CO3 | – | 2.93 µM (active) |
| O=C(N/N=C/c1ccc([N+](=O)[O-])o1)c1cn(-c2ccccc2)nc1-c1ccc(F)cc1 | 8.98 | – |
| COc1ccc(-n2nc([N+](=O)[O-])c(=NCCc3ccccc3)n2O)cc1 | 8.74 | – |
| Nc1nc(F)nc2c1ncn2[C@@H]1O[C@H](CO)[C@@H](O)[C@@H]1O | 8.69 | – |
| COc1ccc(-c2ncn(CCC#N)c2[N+](=O)[O-])cc1 | 5.4 | – |
| COc1ccccc1NC(=O)COc1cccnc1[N+](=O)[O-] | 0.838 | – |
| N/C(=N\O)c1ccc([N+](=O)[O-])s1 | 6.1 | – |
| Cc1cc(N2CCN(C)CC2)nc2ccc(NC(=S)N3CCN(c4ccc(F)cc4)CC3)cc12 | – | 20.7 µM (active) |
| O=C1c2cc(F)ccc2-n2c1nc1ccccc1c2=O | – | 5.21 µM (active) |
| Cc1ncc([N+](=O)[O-])n1CCOC(=O)NC(NCc1cccnc1)C(Cl)(Cl)Cl (configuration not stated) | -2.24 | – |
| O=C(/C=C/c1ccc(O)c([N+](=O)[O-])c1)c1ccc2ccccc2c1 | -18.5 | – |
| CC1CC(C)C(=NNC(N)=O)C(C(O)CC2CCC(=O)NC2=O)C1 (configuration not stated) | 7.19 | – |
| CCOC(=O)C1=C(C)N=c2s/c(=C\c3ccc(O)c([N+](=O)[O-])c3)c(=O)n2C1c1ccccc1OC (configuration not stated) | -5.81 | – |
| O=[N+]([O-])c1ccc(NCc2ccccc2N2CCC(CO)CC2)nc1 | 0.405 | – |
| N=NC(=O)c1ccccc1Nc1c(O)[nH]c2ccccc12 | – | 16.5 µM (active) |

| SMILES | activity change, negative = cytotoxicity [%] | Potency |
| --- | --- | --- |
| Cc1cc2nc(-c3ccc[nH]c3=O)[nH]c2cc1C | – | 2.33 µM (active) |
| O=[N+]([O-])c1nn(-c2ccc3c(c2)OCCO3)n(O)c1=NCc1ccc(F)cc1 | 23.9 | – |
| CC(=O)c1c(COC(=O)c2ccc(F)cc2)nc2ccccc2[n+]1[O-] | 26.6 | – |
| COCCn1c(C)cc(C(=O)COc2ccc(C)nc2[N+](=O)[O-])c1C | -1.94 | – |
| Clc1ccc2c(N/N=C/c3cccc(Br)c3)ccnc2c1 | – | 11.7 µM (active) |
| O=[N+]([O-])c1nn(-c2ccccc2)[n+]([O-])c1N1CCN(c2ccccc2F)CC1 | 8.55 | – |
| CCn1cc(-c2cc(C(=O)O)c3ccccc3n2)cn1 | – | 2.07 µM (active) |
| CCOC(=O)C1=C(C)N=c2s/c(=C/c3cccc([N+](=O)[O-])c3O)c(=O)n2C1c1cc(OC)c(OC)c(OC)c1 (configuration not stated) | 1.65 | – |
| O=S(=O)(Nc1cc(Sc2cccc3cccnc23)c(O)c2ccccc12)c1ccc(F)cc1 | – | 4.65 µM (active) |
| COC(=O)Nc1nc2ccc(Sc3ccccc3)cc2[nH]1 | 0.0974 | – |
| [O-][n+]1c2ccccc2c2n1CCCN=C2c1ccc(Cl)cc1 | 7.31 | – |
| COc1ccc2c3n([n+]([O-])c2c1)CCN=C3c1ccc(Cl)cc1 | 20.6 | – |
| C=CCn1c(C)cc(C(=O)COC(=O)c2n[nH]c(=O)c3ccccc23)c1C | 4.65 | – |
| O=C(NCc1ccco1)c1ccc([N+](=O)[O-])o1 | 0.173 | – |
| Cc1c[nH]c(=O)c([N+](=O)[O-])c1 | 10.6 | – |
| COc1ccc(-n2nc([N+](=O)[O-])c(=NCc3ccc4c(c3)OCO4)n2O)cc1 | 12.6 | – |
| CS(=O)(=O)N1CCN(c2ccc(NC(=O)c3ccc([N+](=O)[O-])o3)cc2)CC1 | – | 3.69 µM (active) |
| Cc1c(N=Nc2ccc(O)cc2)c(=O)n(-c2ccccc2)n1C | 6.28 | – |
| Cc1nc2c(o1)C(=O)c1ccccc1C2=Nc1ccccc1 | – | 4.65 µM (active) |
| CS(=O)(=O)N1CCN(c2ccccc2NC(=O)c2ccc([N+](=O)[O-])o2)CC1 | -6.16 | – |
| COc1cccc(CSc2nc3ccncc3[nH]2)c1 | – | 4.65 µM (active) |

| SMILES | activity change, negative = cytotoxicity [%] | Potency |
| --- | --- | --- |
| O=[N+]([O-])c1cn(-c2nc(-c3ccco3)cc(C(F)(F)F)n2)cn1 | 2.48 | – |
| CC(NC(=O)COc1cccnc1[N+](=O)[O-])c1ccc(Cl)cc1 (configuration not stated) | 1.74 | – |
| CN(C)c1ccc(C2Nc3cccc4cccc(c34)N2)cc1 | -11.1 | – |
| Cc1ccc(S(=O)(=O)N2[C@@H](c3ccc(Cl)cc3)C(C(=O)O)=CC[C@H]2c2cccc(Cl)c2)cc1 | 4.59 | – |
| O=C(Nc1ccc2oc(-c3cccnc3)nc2c1)c1ccc([N+](=O)[O-])o1 | – | 13.1 µM (active) |
| O=C(N/N=C/c1ccc([N+](=O)[O-])o1)c1cc(-c2ccc(-c3ccccc3)cc2)nc2ccccc12 | – | 2.61 µM (active) |
| CCN1/C(=C\c2ccc3ccccc3[n+]2CC)Sc2cc(C)ccc21 | – | 4.65 µM (active) |
| O=C(c1ccco1)N1CCN(c2c([N+](=O)[O-])nn(-c3cccc(Cl)c3)[n+]2[O-])CC1 | 20.3 | – |
| CC(C)(C)c1ccc2c(c1)OC(C(=O)N/N=C/c1ccc([N+](=O)[O-])o1)CO2 (configuration not stated) | -12.1 | – |
| Cc1onc(NC(=O)c2ccc([N+](=O)[O-])o2)c1Br | -10.9 | – |
| CCNc1ccc(N=Nc2c(C)n(C)n(-c3ccccc3)c2=O)cc1 | 1.86 | – |
| Cc1oc2cc(O)ccc2c(=O)c1Oc1ccccc1Br | 18.1 | – |
| O=[N+]([O-])c1cccc(S(=O)(=O)c2ccc(NCCOCCO)c([N+](=O)[O-])c2)c1 | 22.6 | – |
| O=C(Nc1ccc(S(=O)(=O)N2CCOCC2)cc1)c1ccc([N+](=O)[O-])o1 | – | 13.1 µM (active) |
| Cc1ccc(S(=O)(=O)N2[C@@H](c3ccc(F)cc3)C(C(=O)O)=CC[C@H]2c2cccs2)cc1 | 16.8 | – |
| Cc1cc(N/N=C/c2ccc([N+](=O)[O-])o2)nc2ccccc12 | -6.07 | – |
| O=C(Nc1nc(-c2cccs2)cs1)c1ccc([N+](=O)[O-])o1 | – | 1.85 µM (active) |
| CCOC(=O)N/N=C\c1ccc([N+](=O)[O-])o1 | -4.74 | – |
| O=C(Nc1ncc([N+](=O)[O-])s1)c1ccco1 | -8.55 | – |
| Cc1ccc(OCC(=O)c2cc(C)n(-c3ccccc3)c2C)c([N+](=O)[O-])n1 | 0.398 | – |
